Values joined by “and” are separate entries in the source; they are usually repeats but may differ in a detail not shown here. Identical values can stand only once. Active and inactive are the calls of the source.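 The calls were made as follows, unless noted: active = normalized viability below 100% at a tested concentration; inactive = the rest.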
How the values were obtained:
[1] = Wnt pathway potentiators raising nuclear beta-catenin – imaging, WNT3A-conditioned medium, mouse C2C12, NPC library, primary screen (AID 1117326; in the data active = nuclear beta-catenin stimulation mostly above about 4.2%, no sharp cut-off; inactive = mostly below about 10%); conditions: stronger effect = higher value
[2] = stimulators of insulin release from INS-1E, primary screen, cell-based, 5 mM glucose, NPC library (AID 1117329;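 active = compound raises insulin release from rat beta cells at 5 mM glucose, no numeric limit stated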); conditions: rat INS-1E insulin secretion, at 10 µM, stronger effect = higher value
[3] = growth inhibition of GSK3B-pretreated HCT116 cells – cell-based, CellTiter-Glo, 0.2 to 20 µM (AID 1117336;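 active = compounds lowering colon cancer cell viability after pretreatment blocking the GSK3B kinase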); conditions: HCT116 viability after GSK3B inhibitor, at 20 µM, stronger effect = higher value
[4] = inhibition of endothelial tube formation, primary screen, imaging, VEGF stimulated, CD31 staining, tube area, NPC library (AID 1117340;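 active = compound that reduces growth-factor-driven endothelial tube area in a mixed cell culture, no cutoff stated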); conditions: VEGF-stimulated ADSC/ECFC co-culture, at 10 µM, stronger effect = higher value
[5] = GLP1 release stimulators, primary, NCI-H716, NPC library (AID 1117341;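 active = compound raises GLP1 secretion from the human gut endocrine cells, with no numeric limit stated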); conditions: NCI-H716 cells, at 10 µM, stronger effect = higher value
[6] = HCT116 colon cancer cell growth inhibition, primary screen, CellTiter-Glo luminescence, NPC library (AID 1117342;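 active = compounds that lower survival of HCT116 colon cancer cells in the luminescence readout, no numeric limit stated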); conditions: at 20 µM (top of the series)
[7] = reduced SW480 viability measured with CellTiter-Glo, NPC library, primary (AID 1117343;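 active = compounds that lower viability of the colon cancer cells in the luminescence readout, with no numeric limit stated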); conditions: CellTiter-Glo luminescence; at 20 µM (top of the series)
[8] = NPC library primary testing for decreased DLD-1 cell viability via CellTiter-Glo (AID 1117346;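 active = compounds that lower survival of DLD-1 colon cancer cells in the luminescence readout, no cutoff given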); conditions: DLD-1 viability, CellTiter-Glo luminescence; at 20 µM (top of the series)
[9] = target: 6-phosphogluconate dehydrogenase, decarboxylating (Homo sapiens) (UniProt P52209); test: inhibition of human phosphogluconate dehydrogenase – biochemical, recombinant enzyme, NADPH absorbance, primary screen (AID 1159550;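 active = at least 20% inhibition of 6-phosphogluconate dehydrogenase activity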); conditions: recombinant 6PGD, NADPH absorbance 341 nm; at 10 µM; stronger effect = higher value
Chain of 6-phosphogluconate dehydrogenase, decarboxylating (Homo sapiens) (P52209 whole entry, looked up): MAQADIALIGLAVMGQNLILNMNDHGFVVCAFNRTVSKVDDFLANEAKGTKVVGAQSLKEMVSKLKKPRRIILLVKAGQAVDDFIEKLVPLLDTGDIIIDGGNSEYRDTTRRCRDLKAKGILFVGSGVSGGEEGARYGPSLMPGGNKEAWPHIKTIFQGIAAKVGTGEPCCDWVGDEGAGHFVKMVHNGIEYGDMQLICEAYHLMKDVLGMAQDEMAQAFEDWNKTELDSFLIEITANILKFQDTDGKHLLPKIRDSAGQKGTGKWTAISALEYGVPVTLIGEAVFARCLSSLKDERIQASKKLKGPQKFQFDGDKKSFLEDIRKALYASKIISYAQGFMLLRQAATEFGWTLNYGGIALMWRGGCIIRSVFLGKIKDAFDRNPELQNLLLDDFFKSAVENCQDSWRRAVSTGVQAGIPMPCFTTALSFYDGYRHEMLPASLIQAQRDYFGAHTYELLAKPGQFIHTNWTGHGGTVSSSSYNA

[10] = modulation of C. elegans fzo-1 (AID 1259413; call rule not given here;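 also: fzo-1 mutant C. elegans worms in liquid wells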); conditions: C. elegans fzo-1 modulator screen, mean read-out; stronger effect = higher value
[11] = EMT-state selective cytotoxicity in co-culture – imaging, PC-3E GFP, TEM4-18 mCherry, primary screen (AID 1345086;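 active = compounds killing one labelled cell type while sparing the other, by normalised counts and ratio limits, not self-fluorescent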;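 as to all read-outs here: cells exposed to compound for 72 h before imaging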;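 as to red/green cell ratio (normalised): normalised mesenchymal count divided by normalised epithelial count so high means epithelial killing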); conditions: PC-3E GFP / TEM4-18 mCherry co-culture, imaging cell counts, at 1 µM; for red/green cell ratio (normalised): actives lie on both sides, counts scaled to control wells, 1 = unselective
[12] = MELAS cybrid and Rieske KO viability enhancers – cell-based, MELAS cybrids, Rieske KO mouse fibroblasts, CellTiter-Glo, primary screen (AID 1508586;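 active = mean z-score across replicates of 1.96 or higher in either the MELAS or the Rieske mutant cell line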;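 also: z relative to plate mean and SD of compound and empty wells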); conditions: low glucose
[13] = drug combination growth inhibition, ovarian cancer – cell-based, oncology-focused library, rucaparib conditional, profiling panel (AID 1508598); conditions: patient-derived ovarian cancer cells, CellTiter-Glo viability, 144 h, stronger effect = lower value
[14] = target: NAD(+) hydrolase SARM1 (Homo sapiens) (UniProt Q6SZW1); test: blocking NAD cleavage by SARM1 SAM-TIR – cell lysate, NAD-Glo luminescence (AID 1508614;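 active = compound whose remaining NAD level is above about 45 nM, limit read from the data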;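 also: higher remaining NAD means stronger inhibition of SARM1 NADase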); conditions: SAM-TIR HEK293T lysate NADase, at 1 µM, stronger effect = higher value
Chain of NAD(+) hydrolase SARM1 (Homo sapiens) (Q6SZW1 whole entry, looked up, the tested form may be a part): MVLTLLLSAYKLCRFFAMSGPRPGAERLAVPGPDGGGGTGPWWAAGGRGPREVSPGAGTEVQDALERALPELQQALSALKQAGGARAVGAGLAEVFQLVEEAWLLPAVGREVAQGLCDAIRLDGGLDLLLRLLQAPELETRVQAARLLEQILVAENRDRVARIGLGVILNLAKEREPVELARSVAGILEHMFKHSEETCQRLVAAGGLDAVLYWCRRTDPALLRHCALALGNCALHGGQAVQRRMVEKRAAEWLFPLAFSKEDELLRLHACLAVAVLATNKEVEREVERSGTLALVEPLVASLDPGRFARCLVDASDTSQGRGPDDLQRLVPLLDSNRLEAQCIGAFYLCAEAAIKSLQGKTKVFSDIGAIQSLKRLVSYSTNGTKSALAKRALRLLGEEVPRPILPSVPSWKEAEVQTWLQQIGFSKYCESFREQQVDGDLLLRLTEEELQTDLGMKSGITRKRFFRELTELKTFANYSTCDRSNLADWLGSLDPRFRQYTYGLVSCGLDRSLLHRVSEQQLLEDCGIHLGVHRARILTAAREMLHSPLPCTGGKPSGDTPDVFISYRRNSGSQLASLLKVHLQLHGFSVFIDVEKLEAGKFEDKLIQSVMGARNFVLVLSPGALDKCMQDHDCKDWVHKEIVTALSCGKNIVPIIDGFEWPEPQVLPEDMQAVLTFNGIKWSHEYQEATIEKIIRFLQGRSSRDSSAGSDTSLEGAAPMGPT

[15] = target: Mitogen-activated protein kinase 7 (Homo sapiens) (UniProt Q13164); test: Gal4-ERK5 driven luciferase induction – cell-based, HTS, primary screen (AID 1508626;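 active = luciferase signal above three times the same-plate solvent-only control wells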;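 also: luciferase driven by Gal4-ERK5 fusion binding five Gal4 sites before minimal TATA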); conditions: HeLa Gal4-ERK5 transactivation, 18 h, at 5 µM, stronger effect = higher value
Chain of Mitogen-activated protein kinase 7 (Homo sapiens) (Q13164 whole entry, looked up, the tested form may be a part): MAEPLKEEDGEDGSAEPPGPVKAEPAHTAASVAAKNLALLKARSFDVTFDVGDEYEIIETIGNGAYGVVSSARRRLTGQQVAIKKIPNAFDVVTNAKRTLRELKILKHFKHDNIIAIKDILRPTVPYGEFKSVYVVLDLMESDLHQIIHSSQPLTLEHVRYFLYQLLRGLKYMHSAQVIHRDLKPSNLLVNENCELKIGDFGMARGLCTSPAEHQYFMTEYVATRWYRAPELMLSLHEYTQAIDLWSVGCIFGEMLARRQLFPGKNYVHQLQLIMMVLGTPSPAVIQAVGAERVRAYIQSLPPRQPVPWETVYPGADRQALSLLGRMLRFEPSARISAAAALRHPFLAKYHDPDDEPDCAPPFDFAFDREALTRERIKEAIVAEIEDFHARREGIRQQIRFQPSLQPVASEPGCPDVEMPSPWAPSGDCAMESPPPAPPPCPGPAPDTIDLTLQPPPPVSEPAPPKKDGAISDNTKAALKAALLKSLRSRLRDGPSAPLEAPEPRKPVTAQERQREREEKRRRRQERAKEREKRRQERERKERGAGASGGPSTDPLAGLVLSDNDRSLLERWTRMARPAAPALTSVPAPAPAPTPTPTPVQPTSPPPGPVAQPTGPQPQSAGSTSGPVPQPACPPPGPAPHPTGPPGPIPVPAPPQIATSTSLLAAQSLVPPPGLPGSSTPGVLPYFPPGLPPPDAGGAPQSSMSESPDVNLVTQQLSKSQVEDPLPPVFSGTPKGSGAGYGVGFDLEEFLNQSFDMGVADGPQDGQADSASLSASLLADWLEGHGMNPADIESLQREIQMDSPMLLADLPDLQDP

[16] = growth inhibition, single agents and combos, ICB984, cell-based, cisplatin or BGB combos, synergistic combos for chromothripsis tumors (AID 1671451; call rule not given here;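 also: cells exposed for 96 hours before readout; 0% = vehicle DMSO and 100% = killing by high DMSO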); conditions: ICB984 medulloblastoma cells, drug combinations, stronger effect = higher value
F380Y = test: BK channel mutant inhibitors and activators – cell-based, U2OS BacMam, thallium flux, beta subunits, selectivity assay, profiling panel (AID 1259406;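 active = thallium flux through the channel raised or lowered by more than 3 SD from vehicle-only wells, actives on both sides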;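 also: initial slope of Thallos dye fluorescence rise after thallium is added; log ratio against the mean of 0.3% DMSO vehicle wells on the same plate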); conditions: U2OS BacMam BK variants, at 30 µM
F380Y/beta1 = test: as above; conditions: U2OS BacMam BK variants, at 30 µM
F380Y/beta2Delta = test: as above; conditions: U2OS BacMam BK variants, at 30 µM
[17] = viability loss with induced miR-34 in A549 – imaging, A549 dox-inducible miR-34, nuclei and caspase counts, primary screen (AID 1347080;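 active = compounds whose cell count with miR-34 switched on is under 0.7 times the count with it off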); conditions: A549 miR-34 inducible, Hoechst nuclei count, 48 h
[18] = measured here: epithelial PC-3E GFP cell survival
[19] = measured here: mesenchymal TEM4-18 mCherry cell survival
[20] = MELAS cybrid survival, CellTiter-Glo 48 h, stronger effect = higher value
[21] = Rieske KO mouse fibroblast survival, CellTiter-Glo 72 h

O=c1[nH]cc(F)c(=O)[nH]1
nuclear beta-catenin stimulation ([1]; at 10 µM): 6.3% (inactive)
nuclear beta-catenin stimulation ([1]; stimulation, at 2 µM): 1.7%
insulin secretion stimulation [2]: -3% (inactive)
viability decrease [3]: 87.4% (active)
tube area decrease [4]: 56.6% (active)
GLP1 secretion stimulation [5]: -0.1% (inactive)
inhibition of viability [6]: 75.1% (active)
viability decrease (inhibition) [7]: 28.6% (inactive)
viability decrease (inhibition) [8]: 26.6% (inactive)
inhibition [9]: -1.95% (inactive)
mean signal [10]: 262 (inactive)
red/green cell ratio (normalised) [11]: 0.94 (inactive)
normalised cell number [11, 18]: 0.82
normalised cell number [11, 19]: 0.77
z-score [12, 20]: -0.415 (inactive) and 0.96 (inactive) and 1.17
z-score [12, 21]: 0.32 and 1.37 and 2.42
viability ([13]; at 0.000305 µM, OCI-C5x cells, with rucaparib 10 µM, 100% = cells with rucaparib alone): 118% (inactive)
viability ([13]; at 0.000305 µM, OCI-C5x cells, without rucaparib): 111% (inactive)
viability ([13]; at 0.000305 µM, OCI-P5x cells, with rucaparib 20 µM, 100% = cells with rucaparib alone): 113% (inactive)
viability ([13]; at 0.000305 µM, OCI-P5x cells, without rucaparib): 111% (inactive)
viability ([13]; at 0.00122 µM, OCI-C5x cells, with rucaparib 10 µM, 100% = cells with rucaparib alone): 121% (inactive)
viability ([13]; at 0.00122 µM, OCI-C5x cells, without rucaparib): 108% (inactive)
viability ([13]; at 0.00122 µM, OCI-P5x cells, with rucaparib 20 µM, 100% = cells with rucaparib alone): 115% (inactive)
viability ([13]; at 0.00122 µM, OCI-P5x cells, without rucaparib): 115% (inactive)
viability ([13]; at 0.00488 µM, OCI-C5x cells, with rucaparib 10 µM, 100% = cells with rucaparib alone): 115% (inactive)
viability ([13]; at 0.00488 µM, OCI-C5x cells, without rucaparib): 115% (inactive)
viability ([13]; at 0.00488 µM, OCI-P5x cells, with rucaparib 20 µM, 100% = cells with rucaparib alone): 104% (inactive)
viability ([13]; at 0.00488 µM, OCI-P5x cells, without rucaparib): 98.7% (active)
viability ([13]; at 0.0195 µM, OCI-C5x cells, with rucaparib 10 µM, 100% = cells with rucaparib alone): 129% (inactive)
viability ([13]; at 0.0195 µM, OCI-C5x cells, without rucaparib): 101% (inactive)
viability ([13]; at 0.0195 µM, OCI-P5x cells, with rucaparib 20 µM, 100% = cells with rucaparib alone): 111% (inactive)
viability ([13]; at 0.0195 µM, OCI-P5x cells, without rucaparib): 106% (inactive)
viability ([13]; at 0.0781 µM, OCI-C5x cells, with rucaparib 10 µM, 100% = cells with rucaparib alone): 103% (inactive)
viability ([13]; at 0.0781 µM, OCI-C5x cells, without rucaparib): 102% (inactive)
viability ([13]; at 0.0781 µM, OCI-P5x cells, with rucaparib 20 µM, 100% = cells with rucaparib alone): 106% (inactive)
viability ([13]; at 0.0781 µM, OCI-P5x cells, without rucaparib): 102% (inactive)
viability ([13]; at 0.313 µM, OCI-C5x cells, with rucaparib 10 µM, 100% = cells with rucaparib alone): 121% (inactive)
viability ([13]; at 0.313 µM, OCI-C5x cells, without rucaparib): 105% (inactive)
viability ([13]; at 0.313 µM, OCI-P5x cells, with rucaparib 20 µM, 100% = cells with rucaparib alone): 99.1% (active)
viability ([13]; at 0.313 µM, OCI-P5x cells, without rucaparib): 100% (inactive)
viability ([13]; at 1.25 µM, OCI-C5x cells, with rucaparib 10 µM, 100% = cells with rucaparib alone): 145% (inactive)
viability ([13]; at 1.25 µM, OCI-C5x cells, without rucaparib): 123% (inactive)
viability ([13]; at 1.25 µM, OCI-P5x cells, with rucaparib 20 µM, 100% = cells with rucaparib alone): 99.6% (active)
viability ([13]; at 1.25 µM, OCI-P5x cells, without rucaparib): 102% (inactive)
viability ([13]; at 5 µM, OCI-C5x cells, with rucaparib 10 µM, 100% = cells with rucaparib alone): 236% (inactive)
viability ([13]; at 5 µM, OCI-C5x cells, without rucaparib): 146% (inactive)
viability ([13]; at 5 µM, OCI-P5x cells, with rucaparib 20 µM, 100% = cells with rucaparib alone): 82.4% (active)
viability ([13]; at 5 µM, OCI-P5x cells, without rucaparib): 73.4% (active)
remaining NAD [14]: 10 nM (inactive)
luciferase signal [15]: 80 AU (inactive)
inhibition ([16]; BGB IC20 combo, at 0.005 µM): -34.1%
inhibition ([16]; BGB IC40 combo, at 0.005 µM): -27.4%
inhibition ([16]; BGB IC40 combo, at 0.05 µM): 5.15%
inhibition ([16]; at 0.5 µM): 0.32% (inactive)
inhibition ([16]; cisplatin combo, at 0.05 µM): 5.15%
inhibition ([16]; cisplatin combo, at 0.5 µM): 7.66%
inhibition ([16]; cisplatin combo, at 5 µM): -4.18%
inhibition ([16]; measured here: 5 uM single agent, at 5 µM): -20.2%
log fold change Tl+ flux (F380Y): -0.0334 (inactive)
log fold change Tl+ flux (F380Y/beta1): 0.0119 (inactive)
log fold change Tl+ flux (F380Y/beta2Delta): -0.0613 (inactive)

CCCNCC(O)COc1ccccc1C(=O)CCc1ccccc1 (configuration not stated)
nuclear beta-catenin stimulation ([1]; at 10 µM): 0.3% (inactive)
nuclear beta-catenin stimulation ([1]; stimulation, at 2 µM): 0.1%
insulin secretion stimulation [2]: 32.4% (active)
viability decrease [3]: 7.9% (inactive)
tube area decrease [4]: 24.9% (inactive)
GLP1 secretion stimulation [5]: -2.7% (inactive)
inhibition of viability [6]: 32.5% (inactive)
viability decrease (inhibition) [7]: 41% (inactive)
viability decrease (inhibition) [8]: 10.6% (inactive)
inhibition [9]: -5.6% (inactive)
mean signal [10]: 272 (inactive)
red/green cell ratio (normalised) [11]: 1.04 (inactive)
normalised cell number [11, 18]: 1.35
normalised cell number [11, 19]: 1.41
z-score [12, 20]: -0.438 (inactive) and -0.541 (inactive) and -0.854 (inactive)
z-score [12, 21]: -0.529 and -0.098 and 0.366
remaining NAD [14]: 10 nM (inactive)
luciferase signal [15]: 116 AU (inactive)
log fold change Tl+ flux (F380Y): 0.197 (active)
log fold change Tl+ flux (F380Y/beta1): 0.0626 (inactive)
log fold change Tl+ flux (F380Y/beta2Delta): 0.0815 (active)

O=C1C(CCS(=O)c2ccccc2)C(=O)N(c2ccccc2)N1c1ccccc1 (configuration not stated)
nuclear beta-catenin stimulation ([1]; at 10 µM): 0.9% (inactive)
nuclear beta-catenin stimulation ([1]; stimulation, at 2 µM): 0%
insulin secretion stimulation [2]: 2.6% (inactive)
viability decrease [3]: -21% (inactive)
tube area decrease [4]: 1% (inactive)
GLP1 secretion stimulation [5]: -0.7% (inactive)
inhibition of viability [6]: -1.5% (inactive)
viability decrease (inhibition) [7]: 15.3% (inactive)
viability decrease (inhibition) [8]: -15.6% (inactive)
inhibition [9]: -6.96% (inactive)
mean signal [10]: 224 (inactive)
red/green cell ratio (normalised) [11]: 1.33 (inactive)
normalised cell number [11, 18]: 0.93
normalised cell number [11, 19]: 1.24
fold change ([17]; stronger effect = lower value, cell number ratio, induced over uninduced): 1.01 (inactive) and 1 (inactive) and 0.826 (inactive)
fold change ([17]; measured here: relative caspase fold change +Dox/-Dox): 1.95 and 1.38 and 4.04
cell count ([17]; measured here: total cells with miR-34 induction, stronger effect = lower value): 11300 and 8240 and 10300
cell count ([17]; measured here: total cells without miR-34 induction): 11300 and 8200 and 12500
z-score [12, 20]: 0.278 (inactive)
z-score [12, 21]: 0.23
remaining NAD [14]: 10 nM (inactive)
luciferase signal [15]: 104 AU (inactive)
log fold change Tl+ flux (F380Y): -0.0134 (inactive)
log fold change Tl+ flux (F380Y/beta1): 0.0248 (inactive)
log fold change Tl+ flux (F380Y/beta2Delta): 0.0447 (inactive)

From PubChem BioAssay
